Bioassay records (PubChem BioAssay)
NPC1 promoter act: activates the NPC1 promoter | Huh7 NPC1 promoter luciferase reporter, 24 h | Potency, µM (series often up to 9.22 µM), without a hit: at the highest dose activation, hits mostly activators | 2.4% of 320,000 active; note: % of control where 0% means no effect; nearly all actives have a fitted effect of over 60% in size
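Luminescence from an NPC1 promoter-driven luciferase reporter in stably transfected Huh7 cells was measured after 24 h compound treatment at 37 °C, followed by 10 min ambient incubation with luciferase detection reagent.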
ELG1 genotoxic: induces genotoxicity in HEK293T cells with luciferase-tagged ELG1. HEK293T ELG1-luciferase reporter, luminescence, 16 h. Potency, µM (top dose mostly 46 µM), for the others: top-dose activity change, positive = activation, actives largely listed as activators. 1.3% of 330,000 active. AID 504466; note: % of control where 0% means no effect; nearly all actives have a fitted effect of over 60% in size
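ELG1-luciferase HEK293T cells, 2,000/well; compound pinned in; 16 hr, 37 °C, 5% CO2; ONE-Glo, 30 min RT; luminescence on CCD imager.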
SMN2 splice enh: SMN2 splice variant enhancement; HEK293 SMN2-luciferase splicing reporter, luminescence, 30-36 h; Potency, µM (series often up to 46.1 µM), inactives show top-dose activity change, positive = activation, hits mostly activators; 2.8% of 210,000 active; AID 1458; note: % of control where 0% means no effect; nearly all actives have a fitted effect of over 55% in size
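HEK293 cells carry an SMN2 minigene-luciferase reporter in which exon 7 inclusion puts luciferase in frame. Cells were seeded at 2000 cells/well, attached for 10-12 hours, then exposed to compounds for 30-36 hours at 37C before ONE-Glo luminescence.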
Luc counter: Kinase-Glo luciferase inhibition (counter-screen). Q27757. Kinase-Glo luciferase, ATP luminescence, 8 min. Potency, µM (doses to about 38.3 µM), for inactives: at the top dose activity change, negative = inhibition, actives largely listed as inhibitors. 0.28% of 200,000 active. AID 1379; note: % is set by controls: 0 for no effect and ±100 for the full control effect; nearly all actives have a fitted effect of over 60% in size
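Compounds were added to a substrate mix at pH 7.2 (50 mM imidazole, 10 uM ATP, within the enzyme's linear range), followed by Kinase-Glo detection reagent; luminescence was measured after 8 minutes at ambient temperature.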
Rab9 promoter act: Rab9 promoter activation; Huh7 Rab9 promoter-luciferase reporter, luminescence, 24 h; Potency, µM (series often up to 9.22 µM), without a hit: top-dose activation, negative = inhibition, most hits filed as activators; 2.8% of 320,000 active; AID 485297; note: % of control where 0% means no effect; nearly all actives have a fitted effect of over 60% in size
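Huh7 cells stably carrying a Rab9 promoter-luciferase reporter, 1500 cells per well in OP-MEM I with 10% FBS, treated with compound 24 hours at 37C. Luciferase activity read by luminescence after 10 minutes with Amplite reagent.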
FLuc modulator: counter-screen for miR-21 project: firefly luciferase inhibitors or activators; 6.9% of 360,000 active; P08659; purified FLuc, Km substrates, luminescence inhibition; Potency, µM (doses to about 57.5 µM), without a hit: at the highest dose activity change, negative = inhibition, hits mostly inhibitors; AID 588342;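 note: plate controls were vehicle for no effect and reference inhibitor for full effect; nearly all actives have a fitted effect of over 55% in size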
Target sequence (P08659 whole entry, looked up): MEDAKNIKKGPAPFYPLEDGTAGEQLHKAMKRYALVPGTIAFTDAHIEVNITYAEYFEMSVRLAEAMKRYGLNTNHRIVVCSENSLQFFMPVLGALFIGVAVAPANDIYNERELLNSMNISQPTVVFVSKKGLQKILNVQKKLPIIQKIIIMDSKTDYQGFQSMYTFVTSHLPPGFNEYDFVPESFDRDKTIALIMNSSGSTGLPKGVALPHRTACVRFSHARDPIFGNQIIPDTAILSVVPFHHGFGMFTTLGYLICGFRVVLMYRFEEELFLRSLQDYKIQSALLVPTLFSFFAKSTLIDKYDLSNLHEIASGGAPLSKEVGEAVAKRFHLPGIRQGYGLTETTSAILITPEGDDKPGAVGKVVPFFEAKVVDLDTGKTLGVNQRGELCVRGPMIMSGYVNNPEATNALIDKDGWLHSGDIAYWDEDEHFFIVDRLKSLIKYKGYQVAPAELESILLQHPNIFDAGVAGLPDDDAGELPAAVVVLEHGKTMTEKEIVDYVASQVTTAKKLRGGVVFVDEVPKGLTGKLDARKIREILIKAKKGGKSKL
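Purified P. pyralis luciferase, 10 nM final, with Km-level 10 uM D-luciferin and 10 uM ATP in 50 mM Tris acetate pH 7.5, 10 mM Mg acetate, 0.01% Tween-20, 0.05% BSA; 6-point qHTS titration about 60 µM downward; luminescence read.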
Active calls of the source: *; [ ] = another dose, or the depositor's remark. Shown are actives, neighbours in structure and some others; about 7.3% of the full set was active somewhere. Calls come from the whole dose curve; as a rule, active = well fitted curve in the direction sought with a large enough effect; inconclusive = small, poorly fitted or top-dose-only effect, or another doubt; inactive = no such curve, though single readings can be large; an effect the other way counts as inactive or inconclusive. Potency is the fitted concentration of half-maximal effect.

For Oc1ccc2ccccc2c1CN(Cc1c(O)ccc2ccccc12)C1CCCCC1 the results were SMN2 splice enh -11%[9.22 µM] and Luc counter -1%[7.66 µM].
For Cc1ccc(OCc2ccc(C(=O)Nc3nccs3)o2)cc1C the results were NPC1 promoter act inconclusive, ELG1 genotoxic -1%, SMN2 splice enh 32%, Luc counter -2%, Rab9 promoter act inconclusive and FLuc modulator 17µM*.
`COCCN1C(=O)N[C@@H](c2cccc(C(F)(F)F)c2)C(C(C)=O)=C1C` gave SMN2 splice enh 1% and Luc counter -2%.
CC(C)(C)n1cnc2cc(NC(=O)c3ccccc3)ccc21 was read as NPC1 promoter act 1.4µM*, ELG1 genotoxic 5.2µM*, Rab9 promoter act 1.4µM* and FLuc modulator 6µM*.
`O=C(Nc1nc2ccccc2[nH]1)C1CC1` gave NPC1 promoter act -15%, ELG1 genotoxic 10%, SMN2 splice enh 10µM*, Luc counter -11%, Rab9 promoter act 0% and FLuc modulator inconclusive.
O=C(Cn1cc(SCc2cccc(Cl)c2)c2ccccc21)N1CCCCCC1 was read as FLuc modulator -5%.
Cc1ccc(S(=O)(=O)N/N=C/c2cc([N+](=O)[O-])ccc2O)cc1[N+](=O)[O-] was read as NPC1 promoter act -3%, ELG1 genotoxic 10%, SMN2 splice enh -20%, Luc counter -1%, Rab9 promoter act 2% and FLuc modulator 13µM*.
Cc1cc(C)cc(Nc2cc(C(=O)NCc3ccccc3)c3ccccc3n2)c1 was read as SMN2 splice enh -9% and FLuc modulator 4.8µM*.
For COc1cccc(C(=O)OCC(=O)c2ccc(Br)s2)c1 the results were NPC1 promoter act 3%, ELG1 genotoxic 1%, Rab9 promoter act 0% and FLuc modulator 7.6µM*.
For COc1c(O)cc2c(c1O)C1OC(CO)C(O)C(O)C1OC2=O (centres undefined) the results were NPC1 promoter act -2%, ELG1 genotoxic 7%, Rab9 promoter act -2% and FLuc modulator 0%.
`CCOC(=O)c1sc(=NC(=O)c2cc(OC)c(OC)c(OC)c2)n(C)c1C` gave NPC1 promoter act -3%, ELG1 genotoxic 7%, SMN2 splice enh -5%, Luc counter 1%, Rab9 promoter act -1% and FLuc modulator 0%.
For O=C(N/N=C/c1ccncc1)c1ccccc1 the results were NPC1 promoter act 3%, ELG1 genotoxic 6%, SMN2 splice enh 24%, Luc counter -9%, Rab9 promoter act -3% and FLuc modulator inconclusive.
`O=C(NCc1ccco1)c1ccc2c(c1)N(Cc1ccc(Cl)cc1)C(=O)c1ccccc1S2(=O)=O` gave SMN2 splice enh 2% and FLuc modulator -2%.
`COc1ccc(NC(=S)Nc2ncccc2C)c(OC)c1` gave NPC1 promoter act inconclusive, ELG1 genotoxic 12%, SMN2 splice enh inconclusive, Luc counter -6%, Rab9 promoter act inconclusive and FLuc modulator 9.5µM*.
For CCC12CN3CC(C)(CN(C1)C3c1c[nH]c3ccccc13)C2=O (centres undefined) the results were SMN2 splice enh -1% and FLuc modulator -2%.
`Oc1c(N=Nc2ccccn2)ccc2ccccc12` gave NPC1 promoter act -5%, ELG1 genotoxic inconclusive, SMN2 splice enh -67%, Luc counter 11µM*, Rab9 promoter act -9% and FLuc modulator 1.3µM*.
`O=c1[nH]cnc2scc(-c3ccc(-c4ccccc4)cc3)c12` gave NPC1 promoter act 1.1µM*, ELG1 genotoxic 1.8µM*, SMN2 splice enh 14µM*, Luc counter -8%, Rab9 promoter act 1.1µM* and FLuc modulator 1.2µM*.
Screening C(=C\c1ccccc1)/CSc1ccccn1 returned NPC1 promoter act inconclusive, ELG1 genotoxic 17%, SMN2 splice enh 24%, Luc counter -10%, Rab9 promoter act 3.5µM* and FLuc modulator 12µM*.
`Cc1ccc2nc(NC(=O)CSc3[nH]c(=O)ncc3C)sc2c1` gave FLuc modulator -10%.
`COc1cccc(-c2cc(C(F)(F)F)nc(-n3nc(C)c(Br)c3C)n2)c1` gave SMN2 splice enh 6% and FLuc modulator -1%.
`c1cnc2nc(-c3ccc4c(c3)OCO4)cn2c1` gave NPC1 promoter act inconclusive, ELG1 genotoxic inconclusive, Luc counter inconclusive, Rab9 promoter act 2.5µM* and FLuc modulator 9.5µM*.
CCCn1c(-c2ccc(F)cc2)nc2c(NCCCCN(CC)CC)nc(C)nc21 was read as SMN2 splice enh 3% and Luc counter 0%.
O=C(c1ccc2c(c1)CCN2S(=O)(=O)c1ccc(Cl)cc1)N1CCN(c2ccccc2)CC1 was read as SMN2 splice enh -9% and FLuc modulator -7%.
For Cc1cccc(-n2c(CNC(=O)c3cccc(F)c3)nnc2SCC(=O)Nc2ccccc2F)c1 the results were SMN2 splice enh -14% and FLuc modulator -1%.
Screening C=CCC(CC=C)(CNC(=O)C(=O)Nc1cccc(C(F)(F)F)c1)c1ccccc1 returned SMN2 splice enh 0% and FLuc modulator -5%.
Screening COc1ccc(/C=N/Nc2nc3ccccc3o2)cc1O returned NPC1 promoter act inconclusive, ELG1 genotoxic 0.92µM*, SMN2 splice enh inconclusive, Luc counter -1%, Rab9 promoter act inconclusive and FLuc modulator 0.95µM*.
Screening O=C(CSc1nc2ccccc2nc1Cc1ccccc1)N1CCc2ccccc21 returned FLuc modulator -1%.
Screening CCc1ccc(-c2nc(CSCC(=O)NCc3ccco3)c(C)o2)cc1 returned NPC1 promoter act -15%, ELG1 genotoxic -6%, SMN2 splice enh -85%, Luc counter 0%, Rab9 promoter act -16% and FLuc modulator 24µM*.
For COC(=O)[C@H](COC(C)(C)C)NC(=O)O[C@H]1C(=O)c2cc(OC)ccc2O[C@@H]1c1ccc(OC)c(Br)c1 the results were SMN2 splice enh 6% and Luc counter 3%.
